Common to all, as to assay: DAPPL (digital affinity profiling via proximity ligation, sequencing); 10 mM Tris-HCl pH 7.5, 50 mM NaCl, 1 mM DTT, 4% glycerol, room temperature, 30 min; GST-TFs on glutathione beads, 16-mer random dsDNA library, 0.1% formaldehyde crosslink after washing; high values mean tight binding
What all share (settings): protein: recombinant; tags: N-terminal GST; dsDNA, one strand shown

Assay [1] concerns the target T1, FLI1 (Homo sapiens, UniProt Q01543 1-452).
T1 sequence: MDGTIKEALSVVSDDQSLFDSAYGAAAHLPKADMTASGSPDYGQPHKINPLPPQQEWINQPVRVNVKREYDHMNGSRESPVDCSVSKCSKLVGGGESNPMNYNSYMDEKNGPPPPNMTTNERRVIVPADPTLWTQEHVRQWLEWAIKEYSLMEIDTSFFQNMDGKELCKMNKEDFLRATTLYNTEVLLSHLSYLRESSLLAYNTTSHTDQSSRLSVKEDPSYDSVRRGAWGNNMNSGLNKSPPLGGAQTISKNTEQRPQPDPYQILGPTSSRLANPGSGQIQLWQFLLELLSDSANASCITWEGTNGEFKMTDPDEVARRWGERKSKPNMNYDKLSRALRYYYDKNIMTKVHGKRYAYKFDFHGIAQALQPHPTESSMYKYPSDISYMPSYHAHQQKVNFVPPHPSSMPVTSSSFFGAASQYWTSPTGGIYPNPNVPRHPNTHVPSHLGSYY
In short, it runs like this:
(§1)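 Beads coated with glutathione captured GST-fused human transcription factors that had been expressed in yeast, and the factors were then given DNA barcodes and pooled with a tag-only sample. The pools were incubated with 200 nmole of a random double-stranded 16-mer DNA library in Tris/NaCl/DTT/glycerol buffer for 30 min at room temperature, washed, crosslinked with 0.1% formaldehyde and proximity-ligated with BsaI/T4 ligase at 37 °C for 1 h. PCR amplification and Illumina NextSeq500 sequencing came last. Binding signal is each hexamer's read frequency for a factor divided by its frequency for the tag-only sample.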

Assay [2] concerns the target T2, ELK1 (Homo sapiens, UniProt P19419 1-428).
T2 sequence: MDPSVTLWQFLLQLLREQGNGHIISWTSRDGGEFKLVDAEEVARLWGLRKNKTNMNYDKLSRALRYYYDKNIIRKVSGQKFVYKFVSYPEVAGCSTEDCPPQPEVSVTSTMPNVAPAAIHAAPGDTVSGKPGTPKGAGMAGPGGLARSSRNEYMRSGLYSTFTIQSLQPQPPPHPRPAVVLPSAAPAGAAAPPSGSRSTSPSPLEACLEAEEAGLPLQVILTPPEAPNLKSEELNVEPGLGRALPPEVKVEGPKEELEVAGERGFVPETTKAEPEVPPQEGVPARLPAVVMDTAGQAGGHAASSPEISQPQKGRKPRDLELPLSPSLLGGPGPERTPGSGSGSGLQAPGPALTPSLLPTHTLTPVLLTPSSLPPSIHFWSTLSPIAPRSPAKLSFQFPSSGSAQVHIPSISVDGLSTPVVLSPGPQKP
The method, boiled down:
as §1

The target in assay [3] is T3, GABPA (Homo sapiens, UniProt Q06546 1-454).
T3 sequence: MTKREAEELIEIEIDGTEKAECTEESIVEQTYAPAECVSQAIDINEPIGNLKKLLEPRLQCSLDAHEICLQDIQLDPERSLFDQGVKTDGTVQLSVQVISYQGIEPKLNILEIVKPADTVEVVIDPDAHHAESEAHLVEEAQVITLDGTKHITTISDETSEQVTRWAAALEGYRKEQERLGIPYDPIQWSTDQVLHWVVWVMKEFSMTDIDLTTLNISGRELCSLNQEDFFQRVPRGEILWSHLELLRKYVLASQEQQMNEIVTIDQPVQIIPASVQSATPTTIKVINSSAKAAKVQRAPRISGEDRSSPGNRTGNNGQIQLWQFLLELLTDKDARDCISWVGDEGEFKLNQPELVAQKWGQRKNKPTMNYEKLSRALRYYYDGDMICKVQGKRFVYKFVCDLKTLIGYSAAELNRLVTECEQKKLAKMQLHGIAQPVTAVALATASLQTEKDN
The method, boiled down:
as §1

Assay [4] deals with T4, ERG (Homo sapiens, UniProt P11308 1-479).
T4 sequence: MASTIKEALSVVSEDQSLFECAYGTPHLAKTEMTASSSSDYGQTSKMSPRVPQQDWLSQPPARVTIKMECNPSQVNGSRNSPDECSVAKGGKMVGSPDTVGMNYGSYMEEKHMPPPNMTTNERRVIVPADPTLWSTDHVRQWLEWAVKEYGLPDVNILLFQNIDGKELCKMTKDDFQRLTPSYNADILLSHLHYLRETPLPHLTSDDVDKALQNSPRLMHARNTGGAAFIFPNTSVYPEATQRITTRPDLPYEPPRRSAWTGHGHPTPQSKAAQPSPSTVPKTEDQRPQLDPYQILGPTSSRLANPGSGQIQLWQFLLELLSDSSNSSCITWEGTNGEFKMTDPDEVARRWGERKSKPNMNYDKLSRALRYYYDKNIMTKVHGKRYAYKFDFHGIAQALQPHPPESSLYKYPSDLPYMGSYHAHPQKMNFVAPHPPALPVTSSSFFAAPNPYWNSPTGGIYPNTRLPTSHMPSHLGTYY
In short, it runs like this: as §1

In assay [5] the target is ELF1 (Homo sapiens, UniProt P32519 1-619). The method, boiled down:
as §1

Assay [6] has as its target T5, EHF (Homo sapiens, UniProt Q9NZC4 1-300).
T5 sequence: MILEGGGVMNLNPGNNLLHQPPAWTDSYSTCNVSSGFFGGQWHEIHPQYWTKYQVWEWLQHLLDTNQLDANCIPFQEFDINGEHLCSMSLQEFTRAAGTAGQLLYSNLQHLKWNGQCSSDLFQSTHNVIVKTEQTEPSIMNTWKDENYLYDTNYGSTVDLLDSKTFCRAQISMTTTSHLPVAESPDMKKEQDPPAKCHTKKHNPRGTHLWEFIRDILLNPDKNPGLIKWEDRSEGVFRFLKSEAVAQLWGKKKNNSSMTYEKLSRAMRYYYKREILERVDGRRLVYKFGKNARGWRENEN
The method, boiled down:
as §1

The target of assay [7] is SPI1 (Homo sapiens, UniProt P17947 1-270). The method, boiled down: as §1
Assay [8] addresses SPIB (Homo sapiens, UniProt Q01892 1-262). In short, it runs like this: as §1
Assay [9] has as its target T6, ELK3 (Homo sapiens, UniProt P41970 1-407).
T6 sequence: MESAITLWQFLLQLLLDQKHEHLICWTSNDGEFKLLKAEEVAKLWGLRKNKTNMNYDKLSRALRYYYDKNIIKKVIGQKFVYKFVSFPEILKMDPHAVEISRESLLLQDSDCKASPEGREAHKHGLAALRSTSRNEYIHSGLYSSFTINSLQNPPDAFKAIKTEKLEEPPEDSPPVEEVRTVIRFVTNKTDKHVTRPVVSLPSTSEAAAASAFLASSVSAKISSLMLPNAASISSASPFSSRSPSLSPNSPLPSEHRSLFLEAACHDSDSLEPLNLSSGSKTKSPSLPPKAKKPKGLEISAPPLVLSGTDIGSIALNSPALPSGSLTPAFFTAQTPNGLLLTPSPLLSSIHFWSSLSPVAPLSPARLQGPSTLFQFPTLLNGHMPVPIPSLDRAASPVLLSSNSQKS
In short, it runs like this:
as §1

In assay [10] the target is T7, FEV (Homo sapiens, UniProt Q99581 1-238).
T7 sequence: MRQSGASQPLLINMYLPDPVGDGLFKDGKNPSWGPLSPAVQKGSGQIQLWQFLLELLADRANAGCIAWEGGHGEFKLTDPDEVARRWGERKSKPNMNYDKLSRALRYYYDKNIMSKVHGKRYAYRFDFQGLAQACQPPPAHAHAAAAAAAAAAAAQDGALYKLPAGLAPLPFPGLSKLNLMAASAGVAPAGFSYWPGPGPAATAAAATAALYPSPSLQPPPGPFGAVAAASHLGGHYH
In short, it runs like this: as §1

Assay [11] has as its target ETV5 (Homo sapiens, UniProt P41161 1-510). The method, boiled down: as §1
For assay [12], the target named is T8, SPIC (Homo sapiens, UniProt Q8N5J4 1-248).
T8 sequence: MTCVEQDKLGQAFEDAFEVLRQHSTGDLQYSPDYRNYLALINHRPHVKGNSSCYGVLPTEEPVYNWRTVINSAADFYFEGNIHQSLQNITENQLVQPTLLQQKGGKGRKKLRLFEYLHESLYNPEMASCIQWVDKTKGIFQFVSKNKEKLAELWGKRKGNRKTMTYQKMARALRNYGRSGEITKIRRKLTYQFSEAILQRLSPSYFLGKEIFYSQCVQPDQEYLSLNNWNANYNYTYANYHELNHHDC
In short, it runs like this:
as §1

The target in assay [13] is ELF4 (Homo sapiens, UniProt Q99607 1-663). In short, it runs like this: as §1
Assay [14] addresses T9, ELK4 (Homo sapiens, UniProt P28324-2 1-405).
T9 sequence: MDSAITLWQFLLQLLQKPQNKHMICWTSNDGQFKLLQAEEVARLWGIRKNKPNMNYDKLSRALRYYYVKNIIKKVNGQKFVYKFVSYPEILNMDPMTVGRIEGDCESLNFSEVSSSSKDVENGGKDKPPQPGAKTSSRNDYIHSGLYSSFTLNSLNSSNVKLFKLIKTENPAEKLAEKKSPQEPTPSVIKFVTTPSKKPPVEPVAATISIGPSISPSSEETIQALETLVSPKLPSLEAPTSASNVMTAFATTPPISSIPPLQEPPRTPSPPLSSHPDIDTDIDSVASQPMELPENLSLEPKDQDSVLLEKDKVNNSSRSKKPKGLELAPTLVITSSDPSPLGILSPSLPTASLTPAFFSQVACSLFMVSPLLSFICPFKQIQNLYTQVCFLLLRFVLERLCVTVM
The method, boiled down: as §1

Assay [15] addresses T10, ETV2 (Homo sapiens, UniProt O00321 1-342).
T10 sequence: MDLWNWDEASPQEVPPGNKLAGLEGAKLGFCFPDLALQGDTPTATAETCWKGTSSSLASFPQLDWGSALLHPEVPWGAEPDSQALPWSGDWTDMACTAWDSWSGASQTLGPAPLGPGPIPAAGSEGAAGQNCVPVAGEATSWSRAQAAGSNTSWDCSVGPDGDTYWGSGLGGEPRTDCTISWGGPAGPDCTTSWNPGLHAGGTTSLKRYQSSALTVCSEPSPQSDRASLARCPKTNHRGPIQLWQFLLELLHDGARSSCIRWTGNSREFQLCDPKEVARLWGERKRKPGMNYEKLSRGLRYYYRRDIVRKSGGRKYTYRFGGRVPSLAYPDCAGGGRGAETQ
The method, boiled down: as §1

For assay [16], the target named is CRX (Homo sapiens, UniProt O43186 1-299). The method, boiled down:
as §1

For assay [17], the target named is ETV1 (Homo sapiens, UniProt P50549 1-477). In short, it runs like this:
as §1

Chain of CRX (O43186 whole entry): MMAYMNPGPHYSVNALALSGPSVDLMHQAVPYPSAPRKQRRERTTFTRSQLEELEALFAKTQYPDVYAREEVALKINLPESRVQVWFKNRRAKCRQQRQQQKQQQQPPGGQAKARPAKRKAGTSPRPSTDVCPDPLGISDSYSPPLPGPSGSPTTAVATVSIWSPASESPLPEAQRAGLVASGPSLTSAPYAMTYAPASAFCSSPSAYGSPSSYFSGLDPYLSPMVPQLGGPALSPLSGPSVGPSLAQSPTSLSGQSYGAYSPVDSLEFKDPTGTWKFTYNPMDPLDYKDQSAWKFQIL
Chain of ETV5 (P41161 whole entry): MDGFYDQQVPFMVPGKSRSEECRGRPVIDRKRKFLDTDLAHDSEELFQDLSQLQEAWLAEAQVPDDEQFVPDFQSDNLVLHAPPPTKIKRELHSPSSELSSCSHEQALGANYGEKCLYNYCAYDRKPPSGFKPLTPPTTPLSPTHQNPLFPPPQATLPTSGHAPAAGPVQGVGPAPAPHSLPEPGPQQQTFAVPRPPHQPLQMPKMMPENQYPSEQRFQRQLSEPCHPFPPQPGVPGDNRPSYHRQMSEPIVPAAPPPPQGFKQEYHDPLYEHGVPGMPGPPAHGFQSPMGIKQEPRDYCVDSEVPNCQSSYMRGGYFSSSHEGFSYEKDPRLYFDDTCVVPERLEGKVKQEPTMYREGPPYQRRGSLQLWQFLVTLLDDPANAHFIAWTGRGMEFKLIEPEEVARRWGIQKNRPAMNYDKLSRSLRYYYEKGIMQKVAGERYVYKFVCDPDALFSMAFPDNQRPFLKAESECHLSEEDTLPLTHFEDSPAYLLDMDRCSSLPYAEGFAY
Chain of SPIB (Q01892 whole entry): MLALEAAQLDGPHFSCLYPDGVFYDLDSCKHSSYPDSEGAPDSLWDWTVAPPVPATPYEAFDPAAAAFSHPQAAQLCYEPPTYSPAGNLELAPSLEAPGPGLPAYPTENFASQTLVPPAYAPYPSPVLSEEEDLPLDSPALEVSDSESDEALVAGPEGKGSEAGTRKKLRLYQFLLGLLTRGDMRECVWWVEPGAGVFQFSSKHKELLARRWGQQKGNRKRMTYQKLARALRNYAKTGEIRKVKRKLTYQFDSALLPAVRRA
Chain of ELF4 (Q99607 whole entry): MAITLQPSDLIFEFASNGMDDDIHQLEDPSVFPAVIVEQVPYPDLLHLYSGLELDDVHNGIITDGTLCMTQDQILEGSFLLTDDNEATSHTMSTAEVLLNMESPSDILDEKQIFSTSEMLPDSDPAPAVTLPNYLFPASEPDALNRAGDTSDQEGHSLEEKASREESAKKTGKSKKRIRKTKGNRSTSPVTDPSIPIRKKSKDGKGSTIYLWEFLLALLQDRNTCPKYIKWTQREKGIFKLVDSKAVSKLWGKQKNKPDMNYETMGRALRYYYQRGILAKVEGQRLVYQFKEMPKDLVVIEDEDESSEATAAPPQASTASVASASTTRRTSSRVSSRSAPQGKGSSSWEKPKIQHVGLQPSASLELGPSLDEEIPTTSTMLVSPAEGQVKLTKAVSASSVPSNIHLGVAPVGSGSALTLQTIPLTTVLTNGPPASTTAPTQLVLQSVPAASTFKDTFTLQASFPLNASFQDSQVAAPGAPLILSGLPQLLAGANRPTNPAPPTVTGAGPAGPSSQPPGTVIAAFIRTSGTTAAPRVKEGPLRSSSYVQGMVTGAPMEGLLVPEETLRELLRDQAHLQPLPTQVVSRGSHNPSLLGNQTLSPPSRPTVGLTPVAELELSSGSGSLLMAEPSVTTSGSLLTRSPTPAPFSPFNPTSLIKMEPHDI
Chain of ELF1 (P32519 whole entry): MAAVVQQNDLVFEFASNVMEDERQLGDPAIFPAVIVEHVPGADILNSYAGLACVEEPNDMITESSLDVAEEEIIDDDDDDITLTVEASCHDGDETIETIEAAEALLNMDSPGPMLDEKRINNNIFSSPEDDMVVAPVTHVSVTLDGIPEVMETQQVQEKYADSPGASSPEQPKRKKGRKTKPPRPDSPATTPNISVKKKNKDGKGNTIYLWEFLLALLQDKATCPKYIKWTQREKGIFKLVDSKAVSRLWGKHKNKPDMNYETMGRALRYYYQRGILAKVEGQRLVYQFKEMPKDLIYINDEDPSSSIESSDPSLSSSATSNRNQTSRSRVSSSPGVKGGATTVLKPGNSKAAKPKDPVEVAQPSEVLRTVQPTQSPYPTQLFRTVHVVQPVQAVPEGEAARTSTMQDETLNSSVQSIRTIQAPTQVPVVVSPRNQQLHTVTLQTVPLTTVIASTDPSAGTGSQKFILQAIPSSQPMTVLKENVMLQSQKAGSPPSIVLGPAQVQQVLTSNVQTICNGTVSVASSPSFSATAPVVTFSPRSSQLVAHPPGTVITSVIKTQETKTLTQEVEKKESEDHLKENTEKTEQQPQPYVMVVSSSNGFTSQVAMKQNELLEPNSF
Chain of ETV1 (P50549 whole entry): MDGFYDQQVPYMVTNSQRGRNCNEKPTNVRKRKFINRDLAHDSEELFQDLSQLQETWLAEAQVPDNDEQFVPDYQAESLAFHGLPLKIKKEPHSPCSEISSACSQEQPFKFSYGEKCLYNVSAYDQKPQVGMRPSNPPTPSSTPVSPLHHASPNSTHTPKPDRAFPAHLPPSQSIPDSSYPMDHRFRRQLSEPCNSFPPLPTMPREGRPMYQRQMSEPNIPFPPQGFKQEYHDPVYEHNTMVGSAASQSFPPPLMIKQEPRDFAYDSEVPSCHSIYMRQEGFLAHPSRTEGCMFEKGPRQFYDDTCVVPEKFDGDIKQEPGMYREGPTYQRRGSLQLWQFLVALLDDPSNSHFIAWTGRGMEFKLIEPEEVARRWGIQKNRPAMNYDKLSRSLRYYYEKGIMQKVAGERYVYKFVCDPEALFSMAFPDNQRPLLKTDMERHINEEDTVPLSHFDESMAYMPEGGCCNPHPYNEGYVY

For the sequence CCGTAT, the binding signal was 1.22 fold enrichment (6-mer frequency, TF over GST control) in assay [1]; 1.36 fold enrichment (6-mer frequency, TF over GST control) in assay [2]; 1.31 fold enrichment (6-mer frequency, TF over GST control) in assay [3]; 1.2 fold enrichment (6-mer frequency, TF over GST control) in [4]; 1.26 fold enrichment (6-mer frequency, TF over GST control) in [5]; 1.14 fold enrichment (6-mer frequency, TF over GST control) in assay [6]. For the same sequence, the binding signal is 1.26 fold enrichment (6-mer frequency, TF over GST control) in assay [7]; 1.31 fold enrichment (6-mer frequency, TF over GST control) in [8]; 1.32 fold enrichment (6-mer frequency, TF over GST control) in assay [9]; 1.14 fold enrichment (6-mer frequency, TF over GST control) in assay [10]; 1.23 fold enrichment (6-mer frequency, TF over GST control) in assay [11]; 1.29 fold enrichment (6-mer frequency, TF over GST control) in assay [12]. Further, the binding signal in [13] was 1.17 fold enrichment (6-mer frequency, TF over GST control); in assay [14], 1.27 fold enrichment (6-mer frequency, TF over GST control); in [15], 1.34 fold enrichment (6-mer frequency, TF over GST control); in assay [16] it was 1 fold enrichment (6-mer frequency, TF over GST control); in assay [17], 1.19 fold enrichment (6-mer frequency, TF over GST control).

(Values after PMC7862700, “An all-to-all approach to the identification of sequence-specific readers for epigenetic DNA modifications on cytosine”.)
